# The list is not random: actives were taken first. Their share in the collection is about 11%.
# RGS12 GoLoco inh – blocks human Gai1 binding to RGS12 GoLoco peptide, red readout | Gai1:RGS12 GoLoco peptide FP, rhodamine, 10 min | Potency, µM (highest dose often 61.6 µM), without a hit: at the highest dose activity, negative = inhibition, hits mostly inhibitors | hit rate 0.44% among 230,000 | AID 880; active = well fitted inhibition curve with a large enough effect, not every such curve was filed as active; inactive = no such curve, though single readings can be large or run the other way; note: potency is the fitted concentration of half-maximal effect; % is set by controls: 0 for no effect and ±100 for the full control effect; nearly all actives have a fitted effect of over 30% in size
# HPGD inh – inhibitors of human 15-hydroxyprostaglandin dehydrogenase (HPGD). P15428. hit rate 4.3% among 150,000. purified HPGD, NADH fluorescence kinetic, PGE2 substrate. Potency, µM, inactives show at the highest dose activity change, negative = inhibition, hits mostly inhibitors; note: potency is the fitted concentration of half-maximal effect; % is set by controls: 0 for no effect and ±100 for the full control effect
# Target sequence (P15428 whole entry, looked up): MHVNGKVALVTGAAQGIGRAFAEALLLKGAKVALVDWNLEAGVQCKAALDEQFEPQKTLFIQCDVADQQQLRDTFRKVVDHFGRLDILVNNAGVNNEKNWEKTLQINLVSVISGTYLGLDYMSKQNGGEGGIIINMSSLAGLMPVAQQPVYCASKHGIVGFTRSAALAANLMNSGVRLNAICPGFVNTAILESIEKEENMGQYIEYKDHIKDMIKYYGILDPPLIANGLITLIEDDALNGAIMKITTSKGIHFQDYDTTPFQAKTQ
#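 NADH formation kinetics: reaction with 30 uM PGE2 and 1 mM NAD+ (final), 20 nM enzyme, Tris-HCl pH 8 with Tween 20, after 15 min compound preincubation at room temperature. Fluorescence change, last versus first of five reads.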
# ALDH1A1 block – ALDH1A1 (human) enzyme inhibition; Purified ALDH1A1, NADH fluorescence, propionaldehyde substrate; Potency, µM (highest dose often 75.3 µM), for inactives: top-dose activity, negative = inhibition, hits mostly inhibitors; hit rate 7.3% among 220,000; AID 1030;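 note: potency is the fitted concentration of half-maximal effect; plate controls were no enzyme wells and a reference inhibitor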
# Target sequence (P00352 whole entry, looked up): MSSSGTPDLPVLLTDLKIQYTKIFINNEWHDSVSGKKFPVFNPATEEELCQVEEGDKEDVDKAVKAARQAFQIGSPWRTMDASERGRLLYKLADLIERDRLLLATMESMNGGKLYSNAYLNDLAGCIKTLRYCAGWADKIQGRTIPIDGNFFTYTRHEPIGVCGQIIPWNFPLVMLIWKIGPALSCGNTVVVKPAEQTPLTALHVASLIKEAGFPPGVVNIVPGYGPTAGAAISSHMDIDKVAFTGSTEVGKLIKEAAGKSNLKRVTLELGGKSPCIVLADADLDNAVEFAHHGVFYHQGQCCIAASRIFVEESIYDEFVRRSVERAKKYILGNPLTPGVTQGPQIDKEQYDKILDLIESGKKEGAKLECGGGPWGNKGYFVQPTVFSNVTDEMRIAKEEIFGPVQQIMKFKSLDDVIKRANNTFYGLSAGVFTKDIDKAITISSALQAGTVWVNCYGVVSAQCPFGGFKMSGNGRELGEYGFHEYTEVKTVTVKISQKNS
# HTT ATP protect – Huntington cell model cytoprotection by ATP luminescence. PC12 HTT-Q103 induced, cytoprotection, ATP luminescence, 40 h. Potency, µM (series often up to 56.4 µM), for inactives: cytoprotection (ATP increase), most hits filed as activators. hit rate 0.14% among 230,000; active = well fitted curve in the direction sought with a large enough effect; inconclusive = small, poorly fitted or top-dose-only effect, or another doubt; inactive = no such curve, though single readings can be large; an effect the other way counts as inactive or inconclusive; note: potency is the fitted concentration of half-maximal effect; % of control where 0% means no effect; nearly all actives have a fitted effect of over 45% in size
#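 Stable PC12 Q103-GFP cells in serum-supplemented, phenol red-free DMEM; induction by tebufenozide at 100 nM final; compound dose series; cell viability quantified luminescently from ATP.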
# PNC assembly inh – blocks assembly of the perinucleolar compartment | PC3M PTB-GFP, PNC prevalence imaging, 16 h; hits give low values | activity change (PNC), negative = inhibition, % at 10 µM | hit rate 3.1% among 140,000;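 active = readout at or below -70, meaning at least 70% loss of cells showing the perinucleolar compartment, a nuclear body marking cancer cells; inconclusive = readout between -30 and a set limit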;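 note: plate controls were DMSO wells for no effect and camptothecin positive control wells for full effect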
#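 Read-out is percentage of cells bearing a perinucleolar compartment, from automated 20x imaging of fixed, Hoechst-stained PC3M PTB-GFP cells. Cells were seeded 4 h, then exposed 16 h to compound (23 nl of library stock) in duplicate plates.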
# HttQ103 aggreg – mutant huntingtin aggregation inhibition; PC12 HttQ103-GFP aggregates, Acumen cytometry, 40 h; Potency, µM (highest dose often 46.1 µM), inactives show top-dose activity change, negative = inhibition, actives largely listed as inhibitors; hit rate 1.1% among 220,000; AID 1688; active = well fitted curve in the direction sought with a large enough effect; inconclusive = small, poorly fitted or top-dose-only effect, or another doubt; inactive = no such curve, though single readings can be large; an effect the other way counts as inactive or inconclusive; note: potency is the fitted concentration of half-maximal effect; % is set by controls: 0 for no effect and ±100 for the full control effect; nearly all actives have a fitted effect of over 60% in size
#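 PC12/HTTQ103-GFP, ecdysone-inducible; teb 100 nM; cpd qHTS titration; GFP aggregates read on laser cytometer, Ex 488/Em 500-530 nm.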
# * = called active by the depositor; ? = inconclusive; · = not tested or not shown; [ ] = remark or other dose. Unless noted, calls come from the whole dose curve; as a rule, active = well fitted inhibition curve with a large enough effect (not every such curve was filed as active); inconclusive = small, poorly fitted or top-dose-only effect, or another doubt; inactive = no such curve, though single readings can be large or run the other way.
SMILES,RGS12 GoLoco inh,HPGD inh,ALDH1A1 block,HTT ATP protect,PNC assembly inh,HttQ103 aggreg
O=C(O)/C=C\C(=O)Nc1cccc(NC(=O)c2ccccc2)c1,7%,·,?,24%[10 µM],·,-5%[9.22 µM]
C=C1CCC(C2CC(=O)OC2=O)C(=O)CCC2C1CC2(C)C (centres undefined),7%,-13%,1%,·,·,·
Cc1cc(C=O)c(C)n1-c1sc2c(c1C(=O)O)CCCC2,2%,0%,4%,20%[10 µM],18,-17%
COc1ccccc1NC(=O)NS(=O)(=O)c1ccc(C)cc1,3%,4%,5%,14%,-110*,32%
COc1ccc(-n2cc(-c3ccccc3)[n+]3c2CCCCC3)cc1,4%,·,7%,-2%[10 µM],·,?
CC(C)(C)C(=O)Nc1nc2ccc(S(C)(=O)=O)cc2s1,-7%,·,?,-16%[10 µM],·,13%
CCOc1ccc(/C=C/c2c([N+](=O)[O-])c(=O)n(C)c(=O)n2C)cc1,10%,·,1%,7.9µM*,·,-18%
CCOc1ccc(NC(=S)/C(=C(\[O-])c2ccc(C)c([N+](=O)[O-])c2)[n+]2ccccc2)cc1,-5%,?,11µM*,15%,?,?
N#CC(C#N)=CNc1cccnc1,1%,·,11%,3%[10 µM],·,-4%[9.22 µM]
COC(=O)c1c(C)[nH]c(-c2csc(N)n2)c1C,37%,·,?,-108%,·,20%
Cc1cc(NC(=O)Nc2ccc(F)cc2)no1,2%,-13%,?,-15%,-3,-16%
CN1CCN(c2ncnc3ccc(-c4cccnc4)cc23)CC1,4%,·,17%,-83%,·,·
CCOc1ccc(C(C)=O)cc1CSc1nnc(-c2ccoc2C)n1N,5%,14µM*,22µM*,-23%,?,-11%
O=C1CCCC=C1[C@@H](O)CCOCc1ccccc1,·,·,-6%[13.5 µM],-5%[10 µM],·,·
C=CCOc1c(Br)cc(CNc2ccc3[nH]c(=O)[nH]c3c2)cc1OCC,11%,·,-3%,?,·,?
COCCN=c1scc(-c2ccco2)n1/N=C/c1ccc(O)c(O)c1O,63%,·,8.9µM*,?,·,?
C=C(C)COc1ccc(-c2[nH]ncc2-c2ccc(Br)cc2)c(O)c1,1%,-19%,-11%,·,-1,?
CC(OC(=O)c1cc2sccc2n1C)C(=O)NCc1cccs1 (centres undefined),15%,?,8%,-25%[10 µM],-81*,-23%
Cc1ccc(-c2nc3sc4c(c3c(=O)n2N)CCCC4)cc1,7%,?,?,-43%,-15,?
OCCC1CN(Cc2ccccc2-c2ccco2)CCN1C1CCCC1 (centres undefined),6%,·,-44%,-29%,·,-23%
CCCn1nnc(NC(=S)NC(=O)c2ccc(-c3ccc(Br)cc3)o2)n1,2%,·,·,-32%[10 µM],·,23%[9.22 µM]
O=C(NCCCc1nc2ccccc2[nH]1)c1ccc(F)cc1,-12%,·,3%,0.35µM*,·,?
COCCNC(=O)C1(CC(C)C)C=CCN1C(C)=O (centres undefined),8%,-8%,6%,11%,·,·
CC1C2(C)OC(=N)C(C#N)(C(C)O2)C1(C#N)C#N (centres undefined),25µM*,·,·,6%[10 µM],·,20%[9.22 µM]
N=c1c2c(n(Cc3ccccc3)c3c1CCC3)CCC2,6%,-18%,6%,-59%,-16,8.9µM*
SMILES,RGS12 GoLoco inh,HPGD inh,ALDH1A1 block,HTT ATP protect,PNC assembly inh,HttQ103 aggreg
N#C/C(=C\c1ccccc1OCc1ccc(C(=O)O)cc1)C(=O)Nc1ccc(O)cc1,-5%,·,5.6µM*,-25%,·,-12%
CC1CCC(C(C)C)C(OC(=O)CSc2nccc(=O)[nH]2)C1 (centres undefined),3%,-2%,25µM*,17%[10 µM],22,0%
COc1cccc(Cn2c(=O)c(-c3cccs3)nc3cnc(OC)nc32)c1,6%,·,?,22%,·,·
N#Cc1c(Cl)nc(SCc2ccccc2)nc1-c1ccccc1,12%,2.8µM*,32µM*,-3%,-25,?
O=C(CSc1nnnn1Cc1ccccc1)Nc1ccc2c(c1)OCO2,31%,-22%,-47%,14%,34,-1%
CCCc1nc(SCc2ccccc2Cl)n[nH]1,11%,13µM*,-4%,-7%[10 µM],8,-23%
O=C(Nc1c2c(nc3ccccc13)CCCC2)c1ccccc1Cl,4%,-9%,6%,25%[10 µM],-28,10%
CCOC(=O)c1c(-c2ccc(C)o2)csc1NC(=O)CN1CCC(C(N)=O)CC1,-15%,·,25µM*,-38%,·,9%
O=C(Nc1ccc(S(=O)(=O)NC2CCCCC2)cc1)c1ccc(Br)o1,7%,14µM*,-7%,-9%[0.074 µM],?,-31%
CCCCC(=O)N1CCN(c2ccc(OC)cc2[N+](=O)[O-])CC1,3%,14µM*,?,44%[10 µM],-11,-9%
Cc1cc(C(=O)N[C@@H](c2ccccc2)[C@]2(C)C[C@H]2[C@@H](C)C(=O)Nc2ccc3ccccc3c2)n(C)n1,-19%,-6%,?,-9%,·,·
COc1ccc(S(=O)(=O)NN=C2CCCC2)cc1,3%,0%,?,28%,61,16%
CC(=O)c1cccc(NC(=O)N2CCC(c3nnc(SCC(N)=O)n3C)CC2)c1,3%,-6%,-13%,5%[10 µM],5,14%
CC(CC(=O)c1cccs1)CC(=O)c1cccs1,-10%,13µM*,7.9µM*,13%[10 µM],-3,6%
Cn1ccnc1SCC(=O)c1ccc(Br)cc1,86%,?,3.5µM*,-20%,19,32%
Cc1ccc(C)c(SCC(=O)OCC(=O)c2ccco2)c1,1%,18µM*,?,-6%[10 µM],6,0%
COc1ccc(NC(=O)CCCn2c(=O)c3sccc3n(Cc3cccc(C)c3)c2=O)cc1,5%,-4%,2µM*,0%[10 µM],-16,2%
COCCn1c(=O)c(-c2cc(F)cc(F)c2)nc2cnc(N(C)C)nc21,18%,·,2%,4%,·,·
CCc1cccc(CC)c1NC(=S)NCCc1ccc(O)c(O)c1,-12%,·,22µM*,?,·,-32%
C=C1C2CC[C@@]3(C)C(c4ccoc4)OC(=O)C[C@@]13OC1CC(=O)C(C)(C)C(C(O)C(=O)OC)[C@]12C (some centres undefined),0%,-1%,0%,-20%,·,·
CN1C(=O)CC(C(=O)O)SC1=Nc1cc(Cl)cc(Cl)c1 (centres undefined),-16%,-17%,-2%,·,-87*,-1%
CN1CCc2nc(SCC(=O)Nc3ccc(OC(F)(F)F)cc3)c(C#N)c(-c3cccs3)c2C1,1%,-24%,3.2µM*,·,-2,4%
COc1cccc(NC(=O)N2CCCC2)c1,-2%,·,2%,-45%,·,?
O=C(NC(=S)Nc1cc(S(=O)(=O)N2CCOCC2)ccc1N1CCOCC1)C1CCCC1,6%,·,3%,13%,·,?
